# GPR151 ag: activators of human GPR151. PathHunter beta-arrestin GPR151 cells, luminescence. activation, % at 11.2 µM. 650,000 tested, 1% active. Q8TDV0. AID 1508602; in the data active means activation above about 4.9%;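 further: 0% = median of compound wells and 100% = cells with positive control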
# MITF primary: blocks human microphthalmia-associated transcription factor | inhibition, % at 2.6 µM | 650,000 tested, 0.91% active | AlphaScreen MITF homodimerization, bead proximity signal | O75030 | AID 1259374; in the data active means inhibition above about 50%;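 further: 0% = vehicle wells with protein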
# Target sequence (O75030 whole entry, looked up): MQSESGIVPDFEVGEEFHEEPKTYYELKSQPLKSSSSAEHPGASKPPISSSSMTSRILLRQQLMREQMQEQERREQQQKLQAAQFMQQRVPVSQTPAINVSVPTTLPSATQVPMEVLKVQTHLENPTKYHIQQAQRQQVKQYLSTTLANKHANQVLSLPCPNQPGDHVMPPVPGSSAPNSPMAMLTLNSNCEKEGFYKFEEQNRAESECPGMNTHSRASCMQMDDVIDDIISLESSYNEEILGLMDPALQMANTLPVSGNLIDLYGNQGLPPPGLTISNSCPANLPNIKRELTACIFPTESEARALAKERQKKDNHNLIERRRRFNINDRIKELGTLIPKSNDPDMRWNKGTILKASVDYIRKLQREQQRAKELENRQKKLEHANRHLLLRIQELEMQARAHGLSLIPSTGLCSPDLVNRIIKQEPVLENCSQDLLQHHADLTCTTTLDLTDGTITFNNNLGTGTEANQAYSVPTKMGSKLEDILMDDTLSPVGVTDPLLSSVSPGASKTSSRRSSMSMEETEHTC
# FBW7 act: activators of human E3 ligase FBW7; AlphaScreen FBW7–phospho-cyclin E peptide binding, activator screen; 650,000 tested, 0.13% active; Q969H0; normalized activity (activation), % at 26.1 µM; AID 1259310; in the data active means normalized activity above about 1.9%;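 further: purified mutant Fbw7 with reduced substrate affinity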
# TEAD-YAP block: TEAD-YAP interaction inhibition; 640,000 tested, 1.4% active; inhibition, % at 9.12 µM; HEK-TIYL cells, TEAD-Gal4/YAP UAS-luciferase luminescence; in the data active means inhibition above about 32%;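 further: 0% = median of test compound wells and 100% = reference inhibitor wells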
# GPR151 conf act: confirmation of human GPR151 activators | shares compounds with GPR151 ag | GPR151 PathHunter beta-arrestin cells, luminescence, 90 min; % of EA-reagent control over plate median | activation, % at 11.2 µM | 6,700 tested, under 10 active | AID 1508609;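 active means mean percent activation across replicates above the confirmation screen cutoff of 4.91%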
# GPR119 counter: counter-screen for GPR151 activators: effect on human GPR119; activation, % at 11.2 µM; AID 1508611; shares compounds with GPR151 ag; GPR119 PathHunter beta-arrestin cells, luminescence, 90 min; 0 = compound-well median, 100 = enzyme-acceptor control; 6,700 tested, 0.3% active;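 active means mean percent activation in the counterscreen above 29.09%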;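 further: counterscreen on off-target GPR119 to flag nonselective hits from the GPR151 activator screen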
# * hit, by the source's call; nt = no result given; ! = a repeat was not active. An excerpt weighted towards active compounds, which were near 3.5% of everything screened.
SMILES,GPR151 ag,MITF primary,FBW7 act,TEAD-YAP block,GPR151 conf act,GPR119 counter
O=C(Cn1ncc2ccccc2c1=O)NNC(=S)NC1CC2CCC1C2 (stereo not given),10*,5,1,5,0,8
COc1ccc(S(=O)(=O)N2CCN(CC(=O)c3ccc(OC)c(OC)c3)CC2)cc1,1,1,0,-3,nt,nt
O=CN1CCn2c3c(c(=O)c4cc(C5CCCCC5)ccc42)CCC31 (stereo not given),7.3*,11,0,-14,0,-6
CCOC1=NN(c2ccc([N+](=O)[O-])cc2)C(=O)/C1=C\c1ccc(F)cc1,0,-2,0,-2,nt,nt
Fc1cccc(-c2nc3cccnc3nc2-c2cccc(F)c2)c1,-1,2,0,13,nt,nt
COc1ccc(CN2CCN(C3CCN(Cc4ccccc4)CC3)CC2)cc1OC,0,21,0,0,nt,nt
COC(=O)CN1C(=O)S/C(=C\c2cc(Br)c(OC)c(OC)c2)C1=O,14*,9,0,-1,1,3
Nc1nc(NCc2nc3ccccc3[nH]2)cc(-c2csc3ccccc23)n1,5.6*,-7,0,-12,0,-2
O=C(NC1CC1)c1cnc(Nc2ccccc2)s1,-1,11,0,-34,nt,nt
CC(=O)N(c1cccc2ccccc12)C1C=CS(=O)(=O)C1 (stereo not given),4.9*,-10,0,-2,0,-7
CCSc1nc2c(c(=O)n(C)c(=O)n2C)n1Cc1c(F)cccc1Cl,5.2*,22,0,4,0,-1
COc1ccc(S(=O)(=O)NCCC(=O)NC2CCCC2)cc1,-1,-5,0,-7,nt,nt
C=CCn1cnc2c(nnn2-c2cc(C)cc(C)c2)c1=O,9.4*,-8,0,-16,1,9
COc1cccc(N2C(=O)NC(=O)/C(=C/C=C/c3ccco3)C2=O)c1,4,18,0,3,nt,nt
O=C(O)CC1c2ccccc2CCN1S(=O)(=O)c1ccc(Cl)cc1 (stereo not given),6.0*,9,0,-1,2,12
Cc1ccc(-c2nc3cc(NC(=S)NC(=O)c4ccco4)ccc3o2)cc1,0,14,1,-46,nt,nt
COc1ccccc1-c1ccc(=O)n(CC(=O)NCc2ccccc2)n1,-1,21,0,-10,nt,nt
CCCN(C(=O)c1cccs1)C1CCN(C)CC1,2,10,0,-4,nt,nt
O=C(Nc1nnc(SCc2cccc(F)c2)s1)C1CC1,12*,11,0,-4,1,4
CSc1ncc(CN2CCN(C3CCCC3)C(CCO)C2)cn1 (stereo not given),9.7*,-1,0,3,0,0
Cc1ccc(-n2cnc3cc(C(=O)NCCc4ccccc4)ccc32)c(C)c1,5.5*,-7,0,6,0,-12
C=CCn1cnc2c(nnn2-c2ccc(OC)c(OC)c2)c1=O,7.9*,-15,0,4,1,8
C/C=C(\C)CN1CCN(C(=O)OCC)CC1,1,0,0,16,nt,nt
COc1ccc(C(Nc2cccc(C)n2)c2ccc3cccnc3c2O)cc1 (stereo not given),6.7*,22,0,88*,0,-1
O=C1Nc2cc(C(=O)N3CCN(c4cccc(C(F)(F)F)c4)CC3)ccc2Sc2ccccc21,5.1*,1,0,-3,0,11
SMILES,GPR151 ag,MITF primary,FBW7 act,TEAD-YAP block,GPR151 conf act,GPR119 counter
Cc1cccc(NC(=O)CNC(=O)C2O[C@@H]3OC(C)(C)O[C@@H]3[C@H]3OC(C)(C)O[C@@H]23)c1 (stereo not given in full),1,21,0,4,nt,nt
O=C(NC(Cc1c[nH]c2ccccc12)C(=O)Nc1ccccc1)Oc1ccccc1 (stereo not given),1,6,0,10,nt,nt
O=c1c2cc(-c3ccccc3)sc2ncn1-n1cccc1,7.7*,9,0,-68,0,3
CC1CCCCN1C(=O)CCc1nc(-c2ccc(Cl)cc2)no1 (stereo not given),6.7*,-1,0,-16,0,-14
O=C(CSc1nc2cc(Cl)ccc2s1)Nc1ccc(Cl)cc1,1,0,0,1,nt,nt
CC(C)c1ccc(NS(=O)(=O)c2ccc3[nH]cc(C(=O)N4CCCC4)c(=O)c3c2)cc1,9.7*,49,0,-5,1,4
CC(C)COc1ccc(C(=O)NCCC(=O)O)cc1,1,22,0,8,nt,nt
CCOC(=O)N1CCN(CCC(=O)Nc2ccc(C)c(C)c2)CC1,1,-3,0,4,nt,nt
O=C(NCc1cccnc1)c1cccc(N2CCCC2CO)n1 (stereo not given),-1,19,0,-2,nt,nt
CCCOC(=O)C1=C(C)NC2=C(C(=O)CCC2)C1c1cc(OC)c(OC)c(OC)c1 (stereo not given),0,13,0,6,nt,nt
COC1=CC(=O)C[C@@H](C)[C@]12Oc1c(Cl)c(OC)cc(OC)c1C2=O,5.4*!,-7,0,43*!,0,2
N#Cc1ccc(OCC(=O)OCC(=O)Nc2ncc(Cl)cc2Cl)cc1,5.6*,-4,0,0,0,-8
COC(=O)C1=C(C(=O)OC)[C@@H]2N(C)c3ccc(OC)cc3[C@@]23C[C@@H](C(=O)OC)N(C(=O)c2ccco2)C3=N1,6.1*,16,0,nt,0,-3
Cc1cccc(Nc2nc(-c3c(C)nc4cc(C)ccn34)cs2)c1,0,-12,0,11,nt,nt
CC1CCCC(NC(=O)C2N(Cc3ccc(F)cc3)C(=O)C3C(C(=O)Nc4ccc(Cl)cc4)C4C=CC32O4)C1C (stereo not given),5.3*,-9,0,1,0,0
CCOC(=O)C1=C(C)N=c2s/c(=C\c3ccco3)c(=O)n2C1c1cccs1 (stereo not given),7.5*,16,0,6,1,1
CC(C)=CCN1CCN(Cc2ccc(-n3cccn3)cc2C)CC1CCO (stereo not given),11*,8,0,-13,0,0
O=C(CN1CC(=O)N2CCCC2C1=O)NCCc1ccc(Cl)cc1 (stereo not given),7.8*,-2,0,-3,-1,-2
Cc1cc(C(F)(F)F)c(C#N)c(SCC(=O)Nc2ccc(F)cc2)n1,0,4,0,-12,nt,nt
O=C(CS(=O)(=O)Cc1ccccc1)Nc1ccccc1C(=O)N1CCOCC1,1,9,0,0,nt,nt
Cc1nn(C)c(C)c1-c1ncc(C(=O)Nc2ccccc2)s1,5.7*,2,0,-30,0,-1
O=C(NCCN1CCOCC1)c1ccc2nc(NCCCN3CCCC3=O)sc2c1,-1,11,0,-48,nt,nt
O=C(NCC(c1ccco1)S(=O)(=O)c1ccccc1)c1ccccc1F (stereo not given),-1,2,0,-11,nt,nt
CCC(C)NC(=O)C1=CC(c2cccc(OC)c2)=NS(=O)(=O)N1C (stereo not given),5.2*,-4,0,5,0,-8
COc1ccc2ccccc2c1/C=C1/SC(=S)NC1=O,-1,1,0,2,nt,nt
COc1c([N+](=O)[O-])c(=O)oc2ccc([N+](=O)[O-])cc12,-2,7,0,-2,nt,nt

# Screening data from PubChem.
